About 2,700 (4%) of roughly 68,000 compounds showed an effect of 50% or more. For the sample, strong results were picked, then their nearest neighbours and some compounds at random.

This test concerns Plasmodium berghei. The test can be described thus: Screen against P. berghei liver stage (PbLuc), transformed with Luciferase, at 2uM. Type of test: functional, HepG2. Conditions: tested at 2 uM.
As to `CN(C)C(=O)CN1CC[C@H]2[C@H]1CCN2c1ncccn1`, the INHIBITION was found to be 22.18%. With `Cc1ccc(C(C)NC(=O)N2CCCN(CC(F)F)CC2)s1` (stereo unspecified), the INHIBITION was 9.27%. The result for `CCC(CC)NC(=O)Cn1cc(-c2ccccc2)cn1` reads -9.17%. For `Cc1ccc(CN2CC[C@H](c3nc4cccc(C(N)=O)c4[nH]3)C2)cc1`, the INHIBITION is on record as 23.26%. To `CCN1CCC(CC(=O)NCC(O)c2ccc3ccccc3c2)CC1` (stereo unspecified) belongs 52.08%; to `CN(C)S(=O)(=O)N1CC[C@]2(C[C@H](OCc3ccncc3)CO2)C1`, 9.65%.

Consider `Cc1cccc(-c2noc(CN3CC(n4cccn4)C3)n2)c1`, for which the INHIBITION was -15.28%. As to `O=C(c1cc(=O)[nH]c(=O)[nH]1)N1CCCCC1c1nc2cc(F)ccc2[nH]1` (stereo unspecified), the INHIBITION is listed as -18.49%. To `O=C(NC1CCC1)C1CCC2(CN(C(=O)c3ccco3)C2)O1` (stereo unspecified) belongs -160.99%; to `CCN(CC)C(=O)c1nc2c(s1)CCN(Cc1cccc(OC)c1)CC2`, 1.08%. The result for `CS(=O)(=O)Cc1ccc(Cl)c(NCc2noc(C3CC3)n2)c1` reads -22.2%; that for `Cc1cccc2c1nc(COCC(=O)O)n2-c1cnc(N)cn1`, -15.37%; that for `Cc1cccc(N(CCC(N)=O)CC(=O)Nc2ccccc2)c1`, 50.31%. In the case of `CN(Cc1cnc(N)nc1)C(=O)c1coc(COc2ccccc2)n1`, the INHIBITION is reported as -31.73%.

In the case of `CO[C@@H]1CCN(Cc2ccoc2)C[C@@H]1Cc1ccccc1`, the INHIBITION is on record as 28.46%.

`COc1c(C)cnc(CN(C)C2CCCCC2)c1C`: the INHIBITION is listed as 11.8%.

Take `COCCO[C@H]1CCN(c2cc(OC)ncn2)[C@H]1Cc1cccnc1`: the INHIBITION is 3%. To `Cc1ccc(CN2C[C@H]3CN(C(=O)c4ccno4)CCN3C2=O)cc1` belongs 2.66%. To `Cc1ncsc1C(=O)NC1CCN(CCC(N)=O)CC1` belongs -7.02%; to `CCn1cc(C(=O)N2CCCC(c3noc(C)n3)C2)cn1` (stereo unspecified), 31.46%; to `CNC(=O)COC1COC2(CCN(c3ccc(C)nn3)CC2)C1` (stereo unspecified), -37.31%. To `Cc1ccc(NC(=O)N(CCO)CCO)c(OCc2ccccc2)c1` belongs 68.73%; to `Cc1ccc(S(=O)(=O)NC(=O)C2(c3ccccc3)CCC2)c(C)c1`, 53.81%. For the compound `Cc1ccc(NC(=O)CN2CCOCC2)c(F)c1`, the INHIBITION was determined as -1.29%. To `O=C(c1ccc(-n2cnnn2)cc1)N1CCCC(n2ccnc2)C1` (stereo unspecified) belongs 43.79%. The result for `O=C(CCOc1ccc(F)cc1)N1CCCC1Cn1cccn1` (stereo unspecified) reads 70.27%.

In the case of `CC(C)(CO)Nc1cc(-c2cn[nH]c2)ncn1`, the INHIBITION is reported as 6.03%. The result for `CC(C)COCC1CN(Cc2cnn(C)c2)Cc2ncn(C)c21` (stereo unspecified) reads 79.02%. The result for `COCCN1C[C@H]2CCN(C(=O)c3cc(C)on3)CC[C@H]2S1(=O)=O` reads 63.35%. The result for `O=C(CCc1ccccc1)C1CCCN(Cc2cncn2C2CC2)C1` (stereo unspecified) reads 21.67%; that for `CCn1nc(C)cc1S(=O)(=O)N1CCC2(CC(=O)NC2=O)C1` (stereo unspecified), 5.28%; that for `Cn1ncc2c1CCCC2NCc1cccc(F)c1` (stereo unspecified), -33.95%. As to `COCCCN1CCN([C@@H]2c3ccccc3C3(CCNCC3)[C@H]2O)CC1`, the INHIBITION is given as -13.79%. The result for `O=C(Nc1nccs1)N(CCO)Cc1ccsc1` reads -14.3%.

As to `COc1ccc(CCN2CC(n3nc(C)cc3C)C2)cc1`, the INHIBITION is listed as 33.55%. The result for `Cc1nccn1C1CCCN(C(=O)c2sccc2-n2cnnn2)C1` (stereo unspecified) reads -13.92%; that for `COc1ccc2c(c1)C1(CCN(Cc3cccnc3)CC1)N(C)CC2`, 64.92%.

With `O=C(Nc1ccc(N2CCCC2)nc1)N1CCc2sccc2C1`, the INHIBITION turned out to be -19.54%. The result for `CCN(C)C(=O)[C@H]1C[C@@](CC(C)C)(C(=O)OC)N(C)[C@H]1c1cccnc1` reads 59.03%; that for `Cn1cc(CN2C[C@@H]3COC[C@]3(CNC(=O)c3ccccc3)C2)cn1`, 23.43%; that for `OCCN1CCN(Cc2coc(-c3cccc(F)c3)n2)CC1`, 45.83%. The result for `CN1C(=O)[C@@H]2CC[C@H]1CN(C(=O)Nc1cccc3ccccc13)C2` reads -110.62%; that for `CC(Cc1ccc2c(c1)OCO2)c1cn(CCN2CCCC2)nn1` (stereo unspecified), 69.71%; that for `CC(c1ccc(S(N)(=O)=O)cc1)N(C)C(=O)c1ccccc1I` (stereo unspecified), -28.49%. To `Fc1ccc(CC2CCN(Cc3cscn3)CC2)cc1` belongs -23.58%; to `CN(Cc1cnc(N)nc1)C(=O)C1CC(=O)N(Cc2ccncc2)C1` (stereo unspecified), 59.8%; to `O=C(c1ccnnc1)N1C[C@@H](OCC2CCOCC2)[C@H]2OCCC[C@H]21`, 3.35%. Take `O=C(O)c1cc2c(nc1-c1ccncc1)CCN(C1CCOC1)CC2` (stereo unspecified): the INHIBITION was determined as -6.71%.

As to `COc1cc(N2CCC3(CCN(Cc4csc(C)n4)C3)CC2)ncn1`, the INHIBITION was 7.76%. To `CCn1nc(C)c2ncnc(N(C)Cc3ccco3)c21` belongs 46.92%; to `CCOCC1CN(Cc2ccncc2)Cc2nn(C)cc21` (stereo unspecified), 7.26%. In the case of `CCC[C@H]1CN(Cc2cc(C#N)n(C)c2C)C[C@@H]1N(C)C`, the INHIBITION is reported as 51.4%. To `CCn1c(Cn2cncn2)nnc1C1CCN(CC2[C@H]3CNC[C@@H]23)CC1` (stereo partly specified) belongs -11.68%. To `COc1ccc2c(c1)CCCC2CC(=O)O` (stereo unspecified) belongs -36.72%; to `O=C(Cc1csc(-c2ccco2)n1)N1CCN(c2nccs2)CC1`, 4.89%. Consider `CC(NC(=O)Cn1ccc(=O)n(C)c1=O)c1cc(F)ccc1F` (stereo unspecified), for which the INHIBITION came out at 16.25%.

`O=C(c1ccc(F)c(Cl)c1)N1C[C@H]2CC[C@@H](C1)N(Cc1ccccc1)C2`: the INHIBITION is listed as -38.33%. In the case of `Cc1nn2cc(CCNC(=O)c3cc(C(C)C)no3)nc2s1`, the INHIBITION is listed as 11.9%. To `Cc1nc(C)n(CC2CCCCN2CC(=O)NC2CCOCC2)n1` (stereo unspecified) belongs 60.31%; to `CCNC(=O)N(C)C(c1ccccc1)c1ccccn1` (stereo unspecified), -18.26%; to `Cn1ncc2c1CN(C(=O)Cc1ccccn1)CC2COCC1CC1` (stereo unspecified), -4.69%. The result for `CN1CC2(CCN(C(=O)COc3ccc(Cl)cc3Cl)CC2)OC1=O` reads 16.37%.

As for `Cc1ccc(-n2ncc(C(=O)N(C)C3CCN(C)CC3)c2N)cc1C`, the INHIBITION is recorded as -11.1%. To `CC(C)(C)c1nnc(CN2CCCC(c3cc(C(N)=O)[nH]n3)C2)o1` (stereo unspecified) belongs -47.97%; to `CN1CCN(C[C@H]2CC[C@@H](Cc3ccc4c(c3)OCO4)O2)CC1`, 25.69%. On to `Cc1ccn2ncc(C(=O)N3CCCC(c4noc(C)n4)C3)c2n1` (stereo unspecified), for which the INHIBITION was found to be 50.52%. In the case of `O=C(Cn1cccn1)NCC1CCN(Cc2cc3ccccc3[nH]2)C1` (stereo unspecified), the INHIBITION is on record as -0.59%. `Cc1ccc(C(C)NC(=O)Nc2ccccc2CN2CCOCC2)o1` (stereo unspecified): the INHIBITION is recorded as -10.54%. To `Cn1ccc(C(=O)N2CCC3(CCN3c3ncccn3)C2)n1` (stereo unspecified) belongs 53.38%. For `CCS(=O)(=O)NCCNC(=O)c1cnc(-c2ccccc2)nc1`, the INHIBITION is on record as -22.82%. The result for `Cc1cc2cc(Nc3c(C#N)c(=O)n(C)c(=O)n3C)ccc2[nH]1` reads 13.53%.

The record behind these values is ChEMBL document CHEMBL4513216, “Probing the Open Global Health Chemical Diversity Library for Multistage-Active Starting Points for Next-Generation Antimalarials” (ACS Infect Dis, 2020).
